Cardio protect: modulators protecting cardiomyocytes from myocardial damage | actives 0.63% (n = 360,000) | H9c2 cardiomyocytes, H2O2 injury protection, ATPLite, 2 h | protection from H2O2 cell death, % at 20 µM | AID 588492;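 active = compounds giving at least 50% protection of heart cells from peroxide-induced death in the single-dose screen, raw or plate-pattern-corrected value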;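 note: 0% = DMSO wells with peroxide and 100% = DMSO wells without peroxide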
NTR1 agonist: agonists of human neurotensin receptor NTR1; activation, % at 20 µM; NTR1-U2OS beta-arrestin-GFP spot imaging, agonist mode; actives 0.17% (n = 330,000);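 active = activation at or above 40% of the spot to cytoplasm intensity ratio, with at least 20 cells analyzed; inconclusive = wells under 20 cells, flagged as cytotoxic or low count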;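 note: 0% = DMSO without peptide and 100% = 100 nM NTR1 peptide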
ALR inh: human ALR oxidase inhibition via reduced H2O2. actives 3.8% (n = 290,000). purified ALR, DTT oxidation, H2O2 HRP-luminol luminescence. inhibition, % (concentration not given with the values). P55789;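 active = mean replicate inhibition above about 79%, with every replicate also reaching it, limit read from the data; inconclusive = only one of the two criteria met; inactive = mean below limit and not every replicate reaching it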
Target sequence (P55789 whole entry, looked up): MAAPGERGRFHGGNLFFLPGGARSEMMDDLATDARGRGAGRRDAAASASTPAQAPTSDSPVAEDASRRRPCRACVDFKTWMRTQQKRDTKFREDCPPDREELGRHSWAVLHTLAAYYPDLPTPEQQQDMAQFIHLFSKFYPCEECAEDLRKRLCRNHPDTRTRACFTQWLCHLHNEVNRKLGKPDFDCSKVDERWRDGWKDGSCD
SUMO HTRF inh: blocks human SUMOylation mediated by UBC9. HTRF SUMOylation assay, SAE1/SAE2 + UBC9, in vitro. inhibition, % at 35 µM. actives 0.36% (n = 290,000). AID 2006; in the data active = inhibition above about 50%, passing the limit was not always enough; inconclusive = no clear call, values can overlap the other calls
Target sequence (P63279 whole entry, looked up): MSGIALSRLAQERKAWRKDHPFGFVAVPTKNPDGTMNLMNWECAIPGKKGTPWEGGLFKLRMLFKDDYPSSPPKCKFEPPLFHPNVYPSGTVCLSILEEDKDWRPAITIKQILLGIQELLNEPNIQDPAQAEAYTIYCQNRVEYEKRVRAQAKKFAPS
* marks the source's active call; other numbers are inactive results; ? = inconclusive; · = no result given. A selection: hits, their analogues and other compounds. The true share with any hit is near 3.9%.

SMILES	Cardio protect	NTR1 agonist	ALR inh	SUMO HTRF inh
CCc1ccccc1NC(=O)/C(=C/c1ccco1)c1ccccc1	2	9	5	5
O=C(CSc1ccccc1C(=O)N1CCN(c2ccc([N+](=O)[O-])cc2)CC1)N1CCCC1	-4	2	11	·
C/C(=N\NC(=O)c1cccc(N/N=C(\C)c2ccncc2)c1)c1ccncc1	68*	2	99*	15
CS(=O)(=O)N1CCC(C(=O)Nc2ccccc2Cl)CC1	8	0	-22	10
CCOc1cc(/C=N/Nc2nc(N3CCCC3)nc(N3CCCC3)n2)ccc1O	19	10	99*	-23
O=C(CC1SC(=O)NC1=O)Oc1ccc(/C=N/NC(=O)c2ccccc2O)cc1 (configuration not stated)	-6	-1	99*	15
CCOC(=O)COc1cccc(C2NC(=O)c3ccccc3O2)c1 (configuration not stated)	83*	0	·	14
CN(n1cnc2ccccc2c1=O)S(C)(=O)=O	17	-1	-18	0
CC(=O)c1ccc(N2C(=O)[C@@H]3[C@H](C2=O)[C@H]2c4ccccc4C=NN2[C@@H]3C(C)=O)cc1	10	0	2	6
Nc1c(-c2ccccc2)c(CSc2nc3ccccc3[nH]2)nn1-c1cccc(Cl)c1	-1	3	91*	-30
COc1ccccc1NC(=O)Cn1cc(C(=O)c2ccco2)c2ccccc21	7	4	-12	5
Clc1ccc(-c2ccc(C=Nc3ccc(N4CCOCC4)cc3)o2)c(Cl)c1	2	3	14	14
Cc1ccc(-c2csc(N)n2)s1	3	2	99*	35
CN(C)C(=O)c1ccc(-c2n[nH]c(=O)c3ccccc23)cc1	62*	0	-22	13
Cc1nc(N)sc1N=Nc1ccc(F)cc1	-3	0	98*	-3
Cc1cc(C(=O)O)ccc1-c1ccc(/C=C2\SC(=O)N(CC(=O)Nc3ccc4c(c3)OCO4)C2=O)o1	1	0	-16	82*
CCCn1c(SCC(=O)N(CC)c2c(N)n(Cc3ccccc3)c(=O)[nH]c2=O)nnc1-c1ccncc1	-4	·	·	·
COc1cc(C=NNC(=O)c2ccccc2NS(=O)(=O)c2cccs2)cc(OC)c1O	11	0	99*	·
Cc1cccc(N2C(=O)CC(Cn3nc(C)cc3C)C2=O)c1 (configuration not stated)	17	0	1	23
COc1ccc(NCc2cc3cc(OC)ccc3[nH]c2=O)cc1	99*	0	35	28
CCCC(C(=O)O)n1c(O)c(C=C2N=c3ccccc3=N2)sc1=S (configuration not stated)	4	2	89*	8
O=C(O)c1cc(NCc2ccc3c(c2)OCO3)ccc1N1CCOCC1	7	0	79*	-1
COc1ccccc1C(=O)NNC(=O)c1ccncc1	-6	-2	1	5
CCN1CCN(C(=O)c2ccc(COc3cccc(Cl)c3)o2)CC1	0	0	-2	23
CC(C)Oc1cc(F)ccc1-c1cc(C(=O)NCC2CCCCC2)[nH]n1	-2	·	·	·
SMILES	Cardio protect	NTR1 agonist	ALR inh	SUMO HTRF inh
Cc1nc(C#N)c(N/N=C/c2c(F)cccc2Cl)o1	10	1	98*	-8
FC(F)(F)c1ccc(Cl)c(-n2c(-c3cc(-c4ccco4)[nH]n3)n[nH]c2=S)c1	3	0	45	31
COc1cc([N+](=O)[O-])ccc1NC(=O)COC(=O)c1n[nH]c2ccccc12	-7	8	-8	-7
COc1cccc(-c2c(C#N)c(SC)nc3cc(C)nn23)c1	-4	5	-4	18
Cc1ccc(N2CCN(C(=O)c3cccs3)CC2)cc1C	-5	1	32	1
CC(=O)Nc1nonc1NC(=O)COc1ccccc1	5	-1	-3	1
COc1ccccc1N1CCN(C/C=C/c2ccc(N(C)C)cc2)CC1	·	1	99*	10
Cc1cc(C(=O)NNc2ccc(F)cc2)no1	2	2	99*	-16
COc1ccc(/C=C2\C(=N)N3N=C(CC(=O)N4CCOCC4)SC3=NC2=O)cc1	4	0	-6	17
Nn1c(SCc2cn3cc(Cl)ccc3n2)nnc1-c1ccncc1	10	-1	98*	4
O=c1cc(-c2ccc(O)cc2)oc2c(O)c(O)c(O)c(O)c12	-3	-1	86*	30
Cn1c(CSCc2ccc(Cl)c(Cl)c2)n[nH]c1=S	-6	4	90*	5
CC1CCCCC1NC(=O)C1CCN(c2c3c(nc4ncnn24)CCC3)CC1 (configuration not stated)	0	-1	2	10
CC(C)C(=O)N(c1ccc2oc(=O)sc2c1)S(=O)(=O)c1ccccc1	36	0	96*	-11
COc1ccccc1CNc1nc2ccccc2n1CCN1CCCCC1	-12	0	98*	-23
COCc1cc(=O)n2[nH]cc(-c3ccsc3)c2n1	-2	0	99*	1
COCCNC(=O)c1c(N)n(-c2ccccc2)c2nc3ccccc3nc12	14	0	29	48
CCCCOC(=O)c1ccc(NC(=O)CSC2=Nc3ccccc3C3CC=NN23)cc1 (configuration not stated)	-5	7	100*	16
COc1ccc(-c2noc(CCC(=O)NCc3cc(Br)ccc3OC)n2)cc1	-15	2	·	6
COc1ccc(-c2cn[nH]c2N)c(OC)c1	0	0	99*	20
Cc1ccc(-c2nc(C)c(C(=O)O)s2)cc1	1	0	37	-5
COc1ccc(S(=O)(=O)N2CCC(C(=O)NCCN3CCOCC3)CC2)cc1	0	0	-7	·
COC(=O)CCCC(=O)NCC1(N(C)Cc2ccccc2)Cc2ccccc2C1	0	0	-6	7
O=C(O)C1Nc2ccc(OC(F)(F)F)cc2C2C=CCC12 (configuration not stated)	·	-1	97*	·
Cc1ccc(-c2sc(C)nc2CC(=O)O)cc1	2	1	27	3
SMILES	Cardio protect	NTR1 agonist	ALR inh	SUMO HTRF inh
O=C(Nc1ccc(N2C(=O)C3C4C=CC(C4)C3C2=O)cc1)Nc1cccnc1 (configuration not stated)	-3	-1	-6	56*
Cc1sc2nc(COC(=O)c3ccc(Cl)c(N)c3)[nH]c(=O)c2c1C	9	4	-4	12
O=C(N/N=C/c1cccn1-c1cccc(C(=O)O)c1)Nc1ccccc1	1	-3	97*	-2
COc1ccc(NCc2cc3ccccc3[nH]c2=O)cc1	62*	-2	45	55
CCC(C(=O)OC)n1cnc2c(nnn2-c2ccc(F)cc2)c1=O (configuration not stated)	1	4	1	-5
CC(C)n1c(NCc2nc3ccccc3n2C)nc2ccccc21	0	-2	43	11
Cc1ccc(C(=O)N2CCN(C(=O)C3CCCO3)CC2)cc1 (configuration not stated)	0	2	0	·
Cc1cccc(N=C(NO)c2nonc2N)c1	-1	1	89*	9
